Measurements as given in PubChem BioAssay AID504884 (Broad Institute, 2011).
About 230 (0.064%) of roughly 360,000 compounds were called active. The sample holds actives, similar compounds and a random draw of the others, so the mix is not that of the screen. Cut-off read from the data, not from the text of the source: active = activity above about 50% (passing the limit was not always enough); inconclusive = no clear call, values can overlap the other calls.

What follows are molecules tested on DNA topoisomerase I (Yersinia pestis CO92) (assay: Yersinia pestis topoisomerase I inhibitors, primary screen, biochemical, cleavage product accumulation, plate reader, single point (AID 504884)). Conditions: Y. pestis Topo-I cleavage product accumulation, at 10 µM, active compounds read high.

| Compound | activity |
| --- | --- |
| Cc1ccc(S(=O)(=O)NCC(=O)NNC(=O)c2ccc(Br)cc2)cc1C | 9.73% (inactive) |
| CC(OC(=O)c1ccccc1OCc1ccc(Cl)cc1)C(N)=O (stereo unspecified) | 4.36% (inactive) |
| O=C(CC1C(=O)NCCN1C(=O)c1ccc([N+](=O)[O-])cc1)Nc1cccc(Cl)c1 (stereo unspecified) | -5.36% (inactive) |
| CSc1ccccc1NC(=O)COC(=O)CCCOc1ccc(C)cc1 | 71.8% (active) |
| O=C1CC[C@H](O)CCN1[C@H](CSc1ccc(Br)cc1)Cc1ccccc1 | 10.9% (inactive) |
| O=[N+]([O-])c1ccc(S(=O)(=O)Nc2cccc(-c3ccc(N4CCCC4)nn3)c2)cc1 | 21.6% (inactive) |
| COc1ccc(N2CC(C)Cn3c2nc2c3c(=O)n(Cc3ccccc3F)c(=O)n2C)c(OC)c1 (stereo unspecified) | 14.8% (inactive) |
| Cc1cnc(C(=O)OCc2c(C)cc(C(C)(C)C)cc2C)cn1 | 33.4% (inactive) |
| CC(C)[C@H](NC(=O)OCc1ccccc1)C(=O)OCc1ccccc1 | 58.9% (active) |
| CCOc1ccc(NC(=O)CCC(=O)NNC(=O)NC2CCCCC2)cc1 | -4.6% (inactive) |
| Cc1cc2nc(C(F)(F)F)cc(-c3cccs3)n2n1 | -15.7% (inactive) |
| COc1ccc(CN(C)C(=O)CC(c2ccccc2)c2ccccc2)cc1 | 51.6% (active) |
| CCC(CC)C(=O)Nc1c2c(nn1-c1ccc(C)cc1)CS(=O)(=O)C2 | -1.49% (inactive) |
| FC(F)(F)C1CCCN(c2nsc3ccccc23)C1 (stereo unspecified) | 4.11% (inactive) |
| CN(C)c1ccc(CNC2C3CC4CC(C3)CC2C4)cc1 (stereo unspecified) | -0.886% (inactive) |
| CC1CCc2sc(C(=O)NCC(c3ccco3)N3CCCCC3)cc2C1 (stereo unspecified) | -2.82% (inactive) |
| O=C(COc1ccc(F)cc1)N(CC1=CCS(=O)(=O)C1)c1ccccc1 | 3.66% (inactive) |
| CN(CC(=O)N1CCN(c2ccccc2)CC1)S(=O)(=O)c1cccs1 | 3.69% (inactive) |
| Cc1ccc(S(=O)(=O)N2CCC(C(=O)NCCC3=CCCCC3)CC2)cc1C | 51.1% (active) |
| CN(C)/C=C(/C(=O)c1ccccc1Cl)S(C)(=O)=O | 3.93% (inactive) |
| CCN(CC)S(=O)(=O)c1ccc(N2CCOCC2)c(NC(=O)C(C)Oc2ccc(F)cc2)c1 (stereo unspecified) | 18% (inactive) |
| O=C(/C=C/c1cnc2ccccc2n1)NC1CCCCCC1 | 7.03% (inactive) |
| CCn1ncc(C2=NOC(C(=O)Nc3ccccc3C(=O)OC)C2)c1C (stereo unspecified) | 16.1% (inactive) |

| Compound | activity |
| --- | --- |
| CCN1CCc2nc(NC(=O)c3cc(F)c(F)cc3Cl)sc2C1 | 6.77% (inactive) |
| COc1ccc(CN2CCNC(=O)C2CC(=O)NCc2cn[nH]c2-c2ccccc2)c(F)c1 (stereo unspecified) | 14.5% (inactive) |
| CCCCCN(C(=O)CCC(=O)OCCOc1ccc(OC)cc1)c1c(N)n(CCCC)c(=O)[nH]c1=O | 20.2% (inactive) |
| COc1ccc(/C(=N\O)c2nccc3cc(OC)c(OC)cc23)cc1OC | 6.19% (inactive) |
| Cc1ccc(N2C(=O)CC(NCc3ccc4c(c3)OCO4)C2=O)cc1Cl (stereo unspecified) | 4.73% (inactive) |
| CCCC(C)C(=O)NCc1ccncc1 (stereo unspecified) | 3.84% (inactive) |
| Cc1nnc(SCC(=O)NC(=O)NC2CCCC2)n1N | -5.78% (inactive) |
| O=C(NCC(F)(F)F)Nc1nnc(C(F)(F)F)s1 | 11.4% (inactive) |
| COc1ccc(CNCCCNCc2ccc(OC)c(OC)c2)cc1OC | 2.69% (inactive) |
| COc1ccc(C(CCN(Cc2ccc(OC)c(OC)c2)C(=O)CCl)c2ccccc2)cc1 (stereo unspecified) | 12.3% (inactive) |
| CC1CC(C)CN(c2ccc(S(=O)(=O)N3CCOCC3)cc2)C1 (stereo unspecified) | 31.2% (inactive) |
| CC=CCn1c(SCCCc2ccccc2)nc2c1c(=O)[nH]c(=O)n2C | 14.6% (inactive) |
| N#Cc1cccc(NC(=O)CCC2CCCC2)c1 | 0.569% (inactive) |
| CC(=O)Oc1ccc(OC(C)=O)c2c1C1C=CC2CC1 | -5.11% (inactive) |
| CC(=O)Nc1ccc(Nc2ncnc3c2nnn3Cc2ccccc2Cl)cc1 | 2.24% (inactive) |
| CC(C)CN(C(=O)Cn1c(=O)cnc2ccccc21)C1CCS(=O)(=O)C1 (stereo unspecified) | 1.02% (inactive) |
| O=S(=O)(O)c1cc2onnc2c2ccccc12 | -2.58% (inactive) |
| CC1(Oc2ccccc2-c2ccno2)CCN(Cc2ccc(-c3ccccc3)o2)C1 (stereo unspecified) | 24% (inactive) |
| Cc1ccc(F)cc1S(=O)(=O)Nc1cccc(C(=O)N2CCCC(C(N)=O)C2)c1 (stereo unspecified) | 0.477% (inactive) |
| CC1CCCC(C)N1/N=C/c1ccccc1OC(F)F (stereo unspecified) | -8.42% (inactive) |
| CCN(CCN(C)C)C(=O)c1ccc2nc(C)c(N(C)C(=O)CCc3ccccc3)n2c1 | 0.0305% (inactive) |
| CCc1ccccc1NC(=O)/C(=C/c1ccccc1)c1ccccc1 | 58.2% (active) |
| Cc1ccc(CNC(=O)CCS(=O)(=O)c2ccc3c(c2)CC(C)N3C(=O)C2CC2)o1 (stereo unspecified) | 7.23% (inactive) |

| Compound | activity |
| --- | --- |
| CCC(=O)NC(Nc1cc(C)ccn1)(C(F)(F)F)C(F)(F)F | -7.52% (inactive) |
| CN(Cc1ccc(F)cc1)C(=O)COc1ccc2ccccc2c1 | 27.3% (inactive) |
| CCc1ccccc1NC(=S)Nc1cc(OC)c(NC(=O)C(C)C)cc1OC | -1.32% (inactive) |
| CC(=O)c1ccc(NC(=O)C2CCCN2S(=O)(=O)c2cccs2)cc1 (stereo unspecified) | -1.65% (inactive) |
| Cc1ccn(CC(=O)NC2CCCN(Cc3ccccc3F)C2)n1 (stereo unspecified) | -8.15% (inactive) |
| CCCCCn1c(SCCC(C)C)nc2c1c(=O)[nH]c(=O)n2C | 112% (active) |
| CCCC(C)C(=O)OCC(=O)Nc1c(Br)cc(C)cc1Br (stereo unspecified) | 0.888% (inactive) |
| Cc1ccc(CCNC(=O)C2CCN(S(=O)(=O)N3CCCC3)CC2)cc1 | 0.896% (inactive) |
| Cc1ccccc1-n1nnnc1SCCCC(=O)c1ccc(F)cc1 | 21.7% (inactive) |
| CN1CCN(S(=O)(=O)c2cccc(C(=O)Nc3sccc3C#N)c2)CC1 | -7.33% (inactive) |
| CCc1nc2c(OCCC3CCCCC3)cccn2c1N(C)C(=O)c1ccco1 | 31.3% (inactive) |
| CN(C(=O)CSc1nnc(C2CC2)n1C)C1CCCc2ccccc21 (stereo unspecified) | 9.61% (inactive) |
| CCOC(=O)/C=C/C(=O)OCC(=O)NC(c1ccccc1)c1ccccc1 | 7.5% (inactive) |
| COc1ccc(S(=O)(=O)NCC2CCCN(C(=O)c3occc3C)C2)cc1 (stereo unspecified) | 0.202% (inactive) |
| O=C1NNC(c2ccccc2)=N/C1=C\c1ccc(Cl)cc1 | -4.41% (inactive) |
| COc1cccc2c1OCC(C(=O)NCc1ccc(Cl)cc1Cl)=C2 | 5.83% (inactive) |
| Cc1cccn2c(CN(C)C3CCCc4ccccc43)c(C(=O)N3CCOCC3)nc12 (stereo unspecified) | 42.2% (inactive) |
| CC(=O)Nc1ccc(SC[C@H](Cc2ccccc2)N2CC[C@@H](C)CCC2=O)cc1 | 25.8% (inactive) |
| COc1cccc(N(CC(=O)NCCSc2ccccn2)S(C)(=O)=O)c1 | -7.24% (inactive) |
| COCCCNC(=O)C1CC(=O)N(CCc2ccc(F)cc2)C1 (stereo unspecified) | -2.65% (inactive) |
| CC1Cc2cc(/C(O)=C3\C(=O)C(=O)N(Cc4cccnc4)C3c3ccccc3F)ccc2O1 (stereo unspecified) | 2.42% (inactive) |
| CCN(C(=O)c1ccc(Br)cc1)c1ccccc1 | 4.1% (inactive) |
| O=C(CSc1ncnc2c1oc1ccccc12)NC1CCCC1 | 2.5% (inactive) |

| Compound | activity |
| --- | --- |
| Cc1ccccc1-c1nc(CS(=O)(=O)CC(=O)N2CCc3ccccc3C2)c(C)o1 | 32.1% (inactive) |
| COC(=O)[C@@H]1C[C@@]2(O)[C@H](O)[C@H](O)[C@H](O)C[C@H]2N1Cc1ccc(C(C)(C)C)cc1 | 1.65% (inactive) |
| COc1cc([N+](=O)[O-])ccc1NC(=O)COC(=O)CCOc1ccc(C)cc1 | -0.7% (inactive) |
| COc1cc(C(=O)OCCCN2CCOCC2)cc(OC)c1OC | -0.169% (inactive) |
| c1ccc(CC2CCN(c3nc4ccccc4n4cnnc34)CC2)cc1 | 27.5% (inactive) |
| Cc1ccccc1N1CC(C(=O)Nc2ccc(S(=O)(=O)N3CCCC3)cc2)CC1=O (stereo unspecified) | 10.6% (inactive) |
| O=S(=O)(c1ccc(-c2ccno2)s1)N1CCCCC1 | 0.748% (inactive) |
| Cc1cc(C(=O)O)c(S(C)(=O)=O)s1 | -6.33% (inactive) |
| CCc1ccc(OCC(O)CN2CCN(CCO)CC2)cc1 (stereo unspecified) | 5.47% (inactive) |
| CC1CCN(S(=O)(=O)c2ccc(NC(=O)C3CC(=O)N(c4ccccc4)C3)cc2)CC1 (stereo unspecified) | 71.3% (active) |
| Cc1ccc2c(c1)C(c1ccccc1)N(C(=O)c1ccc(S(=O)(=O)N3CCOCC3)cc1)CC(=O)N2 (stereo unspecified) | 3.57% (inactive) |
| Cc1cc(OCC(=O)NCC(O)c2ccccc2)c2c(C)c(C)c(=O)oc2c1 (stereo unspecified) | -1% (inactive) |
| CN(C)c1ccc(C(=S)N2CCN(C(=S)Nc3ccc(Cl)cc3)CC2)cc1 | 3.46% (inactive) |
| Cc1ccc2nc(-c3ccc(SCC(=O)Nc4cc(C)on4)nc3)[nH]c2c1 | 1.96% (inactive) |
| CC(NC(=O)c1ccccc1C(=O)O)c1ccc(-n2ccnc2)cc1 (stereo unspecified) | -18% (inactive) |
| O=C(O)c1cc(S(=O)(=O)NC2CCCc3ccccc32)ccc1O (stereo unspecified) | -3.28% (inactive) |
| CCC1(C)NC(=O)N(CC(=O)N2CCN(c3cccc(Cl)c3)CC2)C1=O (stereo unspecified) | 2.38% (inactive) |
| COc1ccc(CCNC(=O)C(=O)NCC2CCNCC2)cc1OC | 0.788% (inactive) |
| CC1(C)c2[nH]c3ccccc3c2C[C@H]2C(=O)N(N)CC(=O)N21 | -8.39% (inactive) |
| O=C1CSC(c2cccc(F)c2)N1c1ccccc1F (stereo unspecified) | -2.91% (inactive) |
| CCOC(=O)Cn1c(=O)n(Cc2ccc(OC)cc2)c(=O)c2cccnc21 | 9.56% (inactive) |
| COc1ccc2c(c1)CCc1cn3ncc(C#N)c3nc1-2 | 5.21% (inactive) |
